Measurements: PubChem BioAssay AID751 (NMMLSC, 2007)
Hit rate of the full screen: of about 24,000 compounds, about 40 (0.2%) were called active.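 The calls were made as follows: active = inhibition of disassembly above about 33% (limit read from the data); inconclusive = likely self-fluorescent, control bead median signal at least 40; inactive = the rest.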 The list comes from a sample in which actives are over-represented; it also holds similar structures and randomly drawn compounds.

The compounds below were run on 26S proteasome (yeast, GFP-tagged, ATP-dependent disassembly) (assay: inhibitors of ATP-driven 26S proteasome dissociation, primary screen, biochemical, bead-based flow cytometry, GFP-tagged proteasome (AID 751;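 also: plate controls were ATP control with full disassembly for no effect and ATP-gamma-S intact proteasomes for full effect; higher percent means more bead fluorescence retained so stronger block of disassembly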)). Settings: anti-FLAG beads, stronger effect = higher value, concentration not given here.

Row | SMILES | inhibition of disassembly
1 | CC(=O)C1C(c2cccc(Oc3ccccc3)c2)NC(=O)NC1(O)C(F)(F)F (centres undefined) | 3.33% (inactive)
2 | Fc1ccc2nc(N3CCCCC3)sc2c1 | 0.07% (inactive)
3 | CCS(=O)(=O)N1CCC(C(=O)N2CCN(c3ccccc3)CC2)CC1 | 0.05% (inactive)
4 | CCCn1nnc2sc3c(c2c1=O)CCC(C)C3 (centres undefined) | -0.93% (inactive)
5 | Nc1nc(SCCOc2ccccc2)n[nH]1 | 1.41% (inactive)
6 | CC1CCC(NC(=O)c2ccc(N3CCCC3=O)cc2)CC1 (centres undefined) | 5.08% (inactive)
7 | CCC1Oc2ccc(Cl)cc2N(CC(=O)O)C1=O (centres undefined) | -0.77% (inactive)
8 | Cn1c(C(=O)NCCN2CCc3ccccc3C2)cc2c(=O)[nH]c3ccccc3c21 | -0.79% (inactive)
9 | CCN(CC)S(=O)(=O)c1ccc(NC(=O)CN(c2cccc(F)c2)S(C)(=O)=O)cc1 | 2.21% (inactive)
10 | CCN(c1ccc2c(c1)OCO2)S(=O)(=O)c1cc(Br)cc2c1N(C(=O)C1CC1)CC2 | 28.9% (active)
11 | CCn1cc(C(=O)NC2CCCCCC2)c(=O)c2cc(S(=O)(=O)N3CCCCC3)ccc21 | -0.53% (inactive)
12 | CCOCC(=O)Nc1sc2c(c1C(=O)OCC)CCCC2 | 1.13% (inactive)
13 | O=C(Cn1nnc(-c2ccc(CN3CCOCC3)cc2)n1)NC1CCCCC1 | 0.56% (inactive)
14 | Cc1cc(C(=O)O)c(S(C)(=O)=O)s1 | -0.75% (inactive)
15 | CNC(=O)c1ccc2nc(NC(C)=O)sc2c1 | 3.41% (inactive)
16 | C=CCn1c(COc2ccccc2F)nnc1SCC(=O)N1CC(=O)Nc2ccccc21 | -0.82% (inactive)
17 | CCOC(=O)CN1C(=O)C(O)(CC(=O)c2ccccn2)c2ccccc21 (centres undefined) | 0.68% (inactive)
18 | O=C(CN1C(=O)C2C3C=CC(C3)C2C1=O)NCCc1ccccc1Cl (centres undefined) | -3.34% (inactive)
19 | COc1ccc(N2C(=O)CCC(C(=O)N(C)C3CCCCC3)C2c2ccc(OC)c(OC)c2)cc1 (centres undefined) | -1.19% (inactive)
20 | CC(=O)Nc1cc2ccc(OC(C)=O)cc2oc1=O | 0.02% (inactive)

Row | SMILES | inhibition of disassembly
21 | CCCCN(CC)C(=O)CN(C)S(=O)(=O)c1cccc2nsnc12 | -0.83% (inactive)
22 | COc1ccc(CN2CN(C(C)C)CSC2=S)cc1 | -0.35% (inactive)
23 | O=C(NCCCN1CCN(Cc2ccccc2)CC1)C1CCN(S(=O)(=O)N2CCCC2)CC1 | -1.86% (inactive)
24 | CC(C)C1N=C2c3ccccc3N=C(SCC(=O)c3ccc(O)c(O)c3)N2C1=O (centres undefined) | -7.17% (inactive)
25 | Cc1ccc(C(c2sc3nc(C)nn3c2O)N2CCN(c3ccccc3)CC2)cc1 (centres undefined) | -0.53% (inactive)
26 | Cc1nnc(SCC(=O)N(C(C)C)C(C)C)nc1C | 0.76% (inactive)
27 | CC(=O)NC1CC2CCCC(C1)N2CC(=O)Nc1ccccc1 (centres undefined) | -0.95% (inactive)
28 | O=C(O)c1ccc(NC(=O)c2cccs2)cc1 | -9.2% (inactive)
29 | CCN(CC)CCNC(=O)C1c2ccccc2C(=O)N(C)C1c1cn(C)c2ccccc12 (centres undefined) | -2.19% (inactive)
30 | O=C(Nc1nsc(-c2ccccc2)n1)c1ccncc1 | -0.11% (inactive)
31 | Cc1ccc(C2CC(=O)NC(SCC(=O)OCc3ccccc3)=C2C#N)o1 (centres undefined) | -1.12% (inactive)
32 | O=C1CC(c2cccc(F)c2)C2=C(CCCC2=O)N1 (centres undefined) | -0.41% (inactive)
33 | COc1cccc(Nc2nnc(SCC(=O)N3CC(C)OC(C)C3)s2)c1 (centres undefined) | -3.96% (inactive)
34 | CCOc1cc(S(=O)(=O)NCc2ccc3c(c2)OCO3)ccc1F | -0.11% (inactive)
35 | CCCOC(=O)Nc1sc2c(c1C(=O)OCC)CCC2 | 1.34% (inactive)
36 | CCCN(CCC)CCNC(=O)c1cc2c(C)nc3ccccc3c2o1 | 5.25% (inactive)
37 | COc1ccc(CC(=O)Nc2c3c(nn2-c2cccc(Cl)c2)CS(=O)C3)cc1 (centres undefined) | -0.575% (inactive)
38 | COc1ccc(C2C(C(=O)Nc3ccccc3OC)=C(C)Nc3nnnn32)c(OC)c1 (centres undefined) | -0.27% (inactive)
39 | CCCNC(=O)Nc1ccccc1C(=O)Nc1ccc(OC)cc1 | 0.82% (inactive)
40 | CC(c1nnc(SCC(=O)Nc2sccc2C#N)n1-c1ccc(Cl)cc1)N(C)C (centres undefined) | 0.73% (inactive)

Row | SMILES | inhibition of disassembly
41 | Cc1ccc(C2CC(c3cccc(Br)c3)n3nc(N)nc3N2)cc1 (centres undefined) | 0.65% (inactive)
42 | O=C(C(NS(=O)(=O)c1cccc2nsnc12)c1ccccc1)N1CCN(c2ccccn2)CC1 (centres undefined) | 0.34% (inactive)
43 | CCOc1cc2c(cc1OCC)C(C(=O)O)C(c1ccc(OC)c(O)c1)N(C)C2=O (centres undefined) | 0.12% (inactive)
44 | O=C(CN1C(=O)COc2ccccc21)NCCN1CCc2ccccc2C1 | -0.95% (inactive)
45 | Cc1ncn(C23CC4CC(CC(O)(C4)C2)C3)n1 | -1.21% (inactive)
46 | O=C(c1ccccc1)c1ccc2nc(N3CCCCC3)c3nncn3c2c1 | 3.43% (inactive)
47 | Cc1cccc(NC(=O)CSc2nc3c(c(=O)[nH]2)CCC3)c1C | 0.47% (inactive)
48 | CC12COC3(C(=O)Nc4ccc(Cl)cn4)CC1CCC32C (centres undefined) | 0.35% (inactive)
49 | O=C(CN1CCN(C(=O)c2cccc(F)c2)CC1)Nc1ccccc1F | 2.43% (inactive)
50 | O=C(c1cc(-c2ccccc2O)on1)N1CCCC1 | 3.8% (inactive)
51 | Cc1nnc(SCCCn2c(N3CCCCC3)nc3c2c(=O)[nH]c(=O)n3C)s1 | -3.02% (inactive)
52 | Cc1nonc1NC(=O)c1ccccc1Br | -2.02% (inactive)
53 | COc1ccc(-c2c(C)nn3c(N4CCC(C(=O)N5CCCCC5)CC4)cc(C)nc23)cc1OC | -1.42% (inactive)
54 | CCCn1cc(SCC(N)=O)c2ccccc21 | -0.93% (inactive)
55 | COc1ccc(C(=O)N(CCN2CCOCC2)CC(=O)NC2CCCC2)cc1OC | 1% (inactive)
56 | Cn1c(COc2ccc(Cl)cc2)nc2ccccc2c1=O | -1.78% (inactive)
57 | Cc1ccc(-c2nc(CS(=O)CC(=O)N3CCN(c4ncccn4)CC3)c(C)o2)cc1 (centres undefined) | 4.64% (inactive)
58 | COc1cc(C(O)c2nc3ccccc3n2C)cc(OC)c1OC (centres undefined) | 1.95% (inactive)
59 | Cc1c2cnn(-c3ccccc3)c(=O)c2c(C)n1CCCC(=O)N1CCN(C)CC1 | 0.62% (inactive)
